The whole screen tested about 1,400 compounds, of which about 560 (40%) were called active.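 Rule for the calls: active = mean inhibition over duplicate tests at 10 µM above 50%; inactive = the rest.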 So high a share suggests a set chosen from earlier hits. Some of the results follow.

This assay can be described thus: ASC/caspase-1 reporter retest in S. cerevisiae at one dose, specificity check for NALP1 project (AID 488857). The conditions noted are these: S. cerevisiae ASC/Caspase-1, beta-galactosidase luminescence, 24 h; at 10 µM; hits give high values.
In the case of `COc1ccc(-c2csc3ncnc(Oc4cccc5ccc(C)nc45)c23)cc1`, the inhibition is 71.4% (active). The value for `Nc1ccc(Oc2cccc(Oc3ccc(N)cc3)c2)cc1` was 48% (inactive). The value for `CCOc1ccc(NC(=O)CSc2nnc(C)n2Cc2ccccc2)cc1` was 37.3% (inactive); that for `CCn1nc(C)cc1Nc1ccccc1` was 32.9% (inactive). Then `COc1ccc(C(C)C)cc1S(=O)(=O)n1cnc(C)c1`, with 42.7% (inactive); and `O=C(c1ccc(Cl)c([N+](=O)[O-])c1)N(c1ccccn1)c1ccccn1`, with 23.8% (inactive); and `CCOc1ccccc1C(=O)Nc1cnn(Cc2ccc(F)cc2)c1`, with 61.2% (active).

As for `O=C(CN1C(=O)C2C3C=CC(C3)C2C1=O)NCCc1ccccc1` (stereo not drawn), the inhibition is 23.8% (inactive).

In the case of `O=C1CC(c2cccc(Cl)c2)CC(O)=C1C=Nc1cccc(Cl)c1` (stereo not drawn), the inhibition is 53.5% (active). Consider `C/C(=N/NC(=O)c1nnn(-c2nonc2N)c1COc1ccccc1)c1ccc(O)cc1`, for which the inhibition is 27.6% (inactive).

As for `COc1cc2c(cc1NC(=S)Nc1ccccc1C)oc1ccccc12`, the inhibition was 45.5% (inactive). The value for `Cc1cc(C)cc(-n2nnc(C(=O)NCc3ccccc3)c2N)c1` was 53.6% (active); that for `CC(C)Cc1nnc(NC(=O)CSc2nc(N)cc(=O)[nH]2)s1` was 25.6% (inactive); that for `COc1cc(C)ccc1OCCOCCOc1ccc([N+](=O)[O-])cc1` was 65.2% (active). On to `O=C(c1ccccc1)c1c2c(cc3sc4ccccc4[n+]13)-c1cccc3cccc-2c13`, for which the inhibition is 46.8% (inactive). For the compound `CCCCn1cnc2c1c(=O)[nH]c(=O)n2CCCC`, the inhibition was 7.55% (inactive). For `CCOC(=O)C(C(=O)OCC)C(C(=O)OCC)N1CCOCC1` (stereo not drawn), the inhibition was 53.2% (active). For `COc1ccc(Cl)cc1C(=O)O/N=C(\N)c1ccc(Cl)cc1`, the inhibition was 43.9% (inactive). The value for `CCCc1[nH]nc2c1C(c1ccoc1)C(C#N)=C(N)O2` (stereo not drawn) was 43.1% (inactive); that for `CCOc1oc(-c2ccc(OC)cc2)nc1C(F)(F)F` was 40.6% (inactive). `CC(C)C(=O)c1cc2c(cc1NC(=O)Nc1cccc3ccccc13)OCCO2`: the inhibition was 49.3% (inactive). Then `CC(=O)N1N=C(c2ccc3ccccc3c2)OC1(C)C`, with 86.5% (active). The value for `CCOC(=O)C(=O)NNc1ccc(Cl)cc1` was 42.9% (inactive); that for `Cc1ccc(/C=C/C(=O)NCc2ccc3c(c2)OCO3)o1` was 42.4% (inactive); that for `COc1cccc(N2CCN(C3CCCC(C)C3)CC2)c1` (stereo not drawn) was 38% (inactive). With `O=CC1=C(c2ccccc2)Oc2ccccc2O1`, the inhibition is 93.3% (active). The value for `O=C(N/N=C/c1ccc2c(c1)OCO2)c1cccs1` was 68.9% (active); that for `Cc1cccc(NC2=C(Cl)C(=O)OC2NC(=O)c2ccccc2)c1` (stereo not drawn) was 23.1% (inactive); that for `CCOC(=O)c1ccc(N2C(=O)CC(N3CCCC(C)C3)C2=O)cc1` (stereo not drawn) was 49.7% (inactive). With `CCOC(=O)C1CCN(C(=O)c2cc3cc4cc(OC)ccc4nc3o2)CC1`, the inhibition is 52% (active).

As to `Oc1c(Br)cc(Br)cc1C=Nc1ccc2c(c1)OCO2`, the inhibition is 64.6% (active). Then `COc1cccc(OCc2ccc(C(=O)NCC3CCCO3)cc2)c1` (stereo not drawn), with 48.8% (inactive). For `OCCCN=c1cc(-c2ccccc2)oc2ccc(Cl)cc12`, the inhibition was 49.8% (inactive). With `Cc1ccc(S(=O)(=O)c2nc(Nc3ccccc3)sc2Cl)cc1`, the inhibition was 69.3% (active). Then `COc1ccc(OC)c(/C=c2\sc3nc(-c4cccs4)nn3c2=O)c1`, with 23.2% (inactive); and `CC(C)CC(=O)N1CCN(S(=O)(=O)c2ccccc2)CC1`, with 35.2% (inactive); and `Clc1ccc(OCCCNCc2ccccc2)c2ccccc12`, with 53.2% (active). On to `COCCN(CCOC)c1ncnc2c1cnn2-c1ccc(Cl)cc1`, for which the inhibition was 69.3% (active). The value for `COc1ccc(C(=O)/C=C/Nc2ccc([N+](=O)[O-])cc2C)c(OC)c1` was 28.5% (inactive). The value for `N#CC1=C(N)Oc2n[nH]c(-c3cccs3)c2C1C1CCCCC1` (stereo not drawn) was 46.4% (inactive); that for `CC(C)c1ccc(NCCC(=O)c2cccs2)cc1` was 42% (inactive); that for `CC(C)c1nc(SCC(=O)Nc2ccc3c(c2)OCCO3)n[nH]1` was 24.2% (inactive). In the case of `O=S(=O)(CC12C3C4C5C1C2C(Br)(C43)C51OCCO1)c1ccccc1` (stereo not drawn), the inhibition is 38.5% (inactive). `O=C1CN(c2nnnn2-c2ccccc2)CCN1`: the inhibition is 40.9% (inactive). `c1ccc(CCNc2nc(-c3cccnc3)cs2)cc1`: the inhibition was 45% (inactive). `CCOc1ccc(NC2=C(OC)C(=O)c3ccccc3C2=O)cc1`: the inhibition is 44.1% (inactive). The value for `Cc1c(C(=O)NCC2COc3ccccc3O2)oc2ccc(S(=O)(=O)N3CC(C)CC(C)C3)cc12` (stereo not drawn) was 30.4% (inactive).

`N/C(Cc1ccc(Cl)cc1Cl)=N\OC(=O)c1cccs1`: the inhibition is 53.2% (active). Consider `Cc1cc(C)cc(NS(=O)(=O)c2ccc(NC(=S)Nc3ccccc3)cc2)c1`, for which the inhibition was 23.9% (inactive).

Consider `CNc1nc(SCc2ccccc2Cl)nc2c1CCCC2`, for which the inhibition was 97.2% (active). Then `N#Cc1ccc(NC(=O)Nc2ccc(Cl)cc2)cc1`, with 96.4% (active). The value for `CCCCC(C(=O)NC1CCCC1)N(Cc1ccco1)C(=O)Cn1nnc(-c2ccc(F)cc2)n1` (stereo not drawn) was 31.1% (inactive); that for `O=C(O)/C=C/C(=O)OC1CC2CCC1C2` (stereo not drawn) was 23.1% (inactive). Consider `O=C(Nc1cccc(O)c1)c1cc(-c2ccco2)on1`, for which the inhibition was 79.8% (active). Then `CCOP(=O)(C1=C(O)C(=O)C(C(C)(C)C)=CC1=O)c1ccccc1` (stereo not drawn), with 38.8% (inactive). Then `CN1CCN(S(=O)(=O)c2ccc(Br)c3nsnc23)CC1`, with 45.2% (inactive); and `CCOc1cc(CNC2CCCC2)cc(Cl)c1OCc1ccc(F)cc1`, with 60.9% (active); and `O=C1S/C(=C\c2ccc(N3CCOCC3)o2)C(=O)N1c1ccccc1`, with 56.8% (active). Then `O=C(CSCc1ccc(F)cc1)NCc1ccco1`, with 47.5% (inactive); and `CN1CCc2cccc3c2[C@@H]1Cc1ccc(O)c(O)c1-3`, with 67% (active); and `O=C(Nc1ccccc1)N1CCc2ccccc2C1`, with 71.7% (active). With `CCOc1ccc(N2C(=O)CC(N)C2=O)cc1` (stereo not drawn), the inhibition is 70% (active).

In the case of `Cc1nc(NC(=O)/C=C/c2ccccc2)n[nH]1`, the inhibition is 48.2% (inactive). The value for `CC1CCN(Cc2ccc(-c3nn[nH]n3)cc2)CC1` was 39.5% (inactive); that for `CCN(CC)c1ccc(/C=C2/SC(=O)N(C(C)C)C2=O)o1` was 71% (active). In the case of `CCn1c(=O)cc(SCC(=O)N2CCN(C3CCCCC3)CC2)c2ccccc21`, the inhibition is 29.9% (inactive).

On to `Cc1[nH]n(-c2ccccc2)c(=O)c1C(C[N+](=O)[O-])c1ccc(Cl)cc1` (stereo not drawn), for which the inhibition was 87.4% (active). `Cc1nc2ccc(NC(=O)c3cc([N+](=O)[O-])cc([N+](=O)[O-])c3Cl)cc2s1`: the inhibition is 42.2% (inactive). The value for `CC(=O)c1ccc(NC(=O)/C=C/c2ccc(C)cc2)cc1` was 60.4% (active); that for `COC(=O)c1cc(=O)n(-c2ccccc2)c(=Nc2ccccc2)s1` was 61.7% (active). Take `COc1ccccc1OCCCCN1CCN(c2ccccc2OC)CC1`: the inhibition was 21.9% (inactive).

As for `CNC(=O)C(NC(=O)c1ccccc1)=C(C)C`, the inhibition was 38.2% (inactive). The value for `CN(C)Cc1ccccc1Sc1ccccc1Br` was 49% (inactive); that for `COc1ccc(C(=O)C2CCCN(C(=O)Cn3nc(C)cc3C)C2)cc1F` (stereo not drawn) was 46.8% (inactive).

Consider `c1ccc2c(Nc3nc(N4CCOCC4)c4ccccc4n3)cccc2c1`, for which the inhibition is 95% (active). The value for `CCN(c1ccccc1)S(=O)(=O)c1cc(NC(=O)Nc2ccccc2C#N)ccc1Cl` was 30.4% (inactive); that for `O=C(/C=C/c1ccc(F)cc1)NCCc1ccc2c(c1)OCCO2` was 61.6% (active). `CCOC(=O)C(=Cc1cc(=O)c(OC)co1)C(=O)OCC`: the inhibition is 85.2% (active). With `Brc1ccc(C=Nc2ccc(Nc3ccccc3)cc2)s1`, the inhibition was 56.1% (active). On to `CCOC(=O)CSc1nnc(-c2ccccc2)c(=O)[nH]1`, for which the inhibition was 45% (inactive).

On to `O=C(CN1CCN(c2cccc(Cl)c2)CC1)Nc1ccc(S(=O)(=O)N2CCOCC2)cc1`, for which the inhibition was 33.4% (inactive). For the compound `C1=CC2CC1CC2CN1CCN(Cc2ccccc2)CC1` (stereo not drawn), the inhibition is 48.8% (inactive). On to `N=c1n(CC(=O)c2ccc([N+](=O)[O-])cc2)c2ccccc2n1Cc1ccccc1Cl`, for which the inhibition is 28.8% (inactive). Then `O=C(CN1CCSC1=NCc1ccccc1)c1ccc(Cl)c(Cl)c1`, with 61% (active); and `CC(NC(=O)/C(C#N)=C/c1ccc(Cl)c([N+](=O)[O-])c1)c1ccccc1` (stereo not drawn), with 62.2% (active). `CC(C)C(NC(=O)CN1C(=O)c2ccccc2S1(=O)=O)C(C)C`: the inhibition was 33.5% (inactive). The value for `CS(=O)(=O)N1CCC(C(=O)Nc2ccc3c(c2)OCO3)CC1` was 19.4% (inactive); that for `CS/C(=N\S(=O)(=O)c1cccs1)Nc1ccc(Br)cc1F` was 68.3% (active). The value for `CC1=C(C(=O)Nc2ccc(Cl)cc2)C(c2ccco2)NC(=O)N1` (stereo not drawn) was 15.8% (inactive); that for `CC1CC(C)CN(S(=O)(=O)c2ccc(C(=O)NCc3ccc4c(c3)OCO4)cc2)C1` (stereo not drawn) was 31.6% (inactive); that for `CC1CCCN(CCOCCSc2ccccc2)C1` (stereo not drawn) was 53% (active).

Consider `Cc1ccc2nc(-c3ccc(NC(=O)CN(c4ccccc4C)S(C)(=O)=O)cc3)sc2c1`, for which the inhibition is 44.1% (inactive). The value for `O=C(Nc1ccc(Nc2ccccc2)cc1)C(Cl)Cl` was 76.3% (active). Regarding `CN(C)S(=O)(=O)c1cccc2c1C(=O)c1ccccc1C2=O`, the inhibition was 44.5% (inactive). The value for `O=[N+]([O-])c1ccc(O)c2ncccc12` was 99% (active); that for `N#CC(C#N)=c1ccc2c(c1)N1C3=C(CCCC3)CC3CCCCC31N=2` (stereo not drawn) was 8.35% (inactive); that for `COc1ccc(CNCCSc2nnnn2C)cc1OC` was 40.2% (inactive).

In the case of `COc1ccc(CN2CCNC(=O)C2CC(=O)N(Cc2nccn2C)C(C)C)c(OC)c1` (stereo not drawn), the inhibition is 26.1% (inactive). With `CCOc1ccc(NC(=O)c2cc3c(C)nc4ccccc4c3o2)cc1`, the inhibition is 33.2% (inactive).

Regarding `NS(=O)(=O)c1ccc(NC(=O)COC(=O)c2cn(-c3ccccc3)nc2-c2ccc(F)cc2)cc1`, the inhibition was 33.1% (inactive).

As for `O=C(N/N=C\c1cccc([N+](=O)[O-])c1O)C1COc2ccccc2O1` (stereo not drawn), the inhibition is 81.3% (active). Turning to `COc1ccc(/C=C2/CCc3ccccc3C2=O)cc1OC`, the inhibition was 61.4% (active).

On to `CCCCCCCCCCOC(=O)Cn1c(COc2ccc(Cl)cc2)[n+](C)c2ccccc21`, for which the inhibition is 29.6% (inactive).

Broadly, the inhibition is the percentage by which the read-out fell short of the control.

The values above are taken from PubChem BioAssay AID488857 (Sanford-Burnham Center for Chemical Genomics, 2010).
